Results as given in PubChem BioAssay (NCATS).
Where “and” joins values, the source holds several entries; their conditions need not be identical. Equal values may be shown once. Records with an inconclusive call do not appear. Calls of active or inactive are those of the source. Unless noted, calls follow the shape of the dose curve; as a rule, active = well fitted curve in the direction sought with a large enough effect; inconclusive = small, poorly fitted or top-dose-only effect, or another doubt; inactive = no such curve, though single readings can be large; an effect the other way counts as inactive or inconclusive.

Tests used:
[1] = target: Cytochrome P450 3A4 (Homo sapiens) (UniProt P08684); experiment: qHTS Assay for Inhibitors and Substrates of Cytochrome P450 3A4 (AID 884); also: series mostly up to about 57 µM; % is scaled to controls: 0 for no effect and ±100 for the full control effect; nearly all actives have a fitted effect of over 50% in size
Cytochrome P450 3A4 (Homo sapiens), sequence (P08684 whole entry, looked up): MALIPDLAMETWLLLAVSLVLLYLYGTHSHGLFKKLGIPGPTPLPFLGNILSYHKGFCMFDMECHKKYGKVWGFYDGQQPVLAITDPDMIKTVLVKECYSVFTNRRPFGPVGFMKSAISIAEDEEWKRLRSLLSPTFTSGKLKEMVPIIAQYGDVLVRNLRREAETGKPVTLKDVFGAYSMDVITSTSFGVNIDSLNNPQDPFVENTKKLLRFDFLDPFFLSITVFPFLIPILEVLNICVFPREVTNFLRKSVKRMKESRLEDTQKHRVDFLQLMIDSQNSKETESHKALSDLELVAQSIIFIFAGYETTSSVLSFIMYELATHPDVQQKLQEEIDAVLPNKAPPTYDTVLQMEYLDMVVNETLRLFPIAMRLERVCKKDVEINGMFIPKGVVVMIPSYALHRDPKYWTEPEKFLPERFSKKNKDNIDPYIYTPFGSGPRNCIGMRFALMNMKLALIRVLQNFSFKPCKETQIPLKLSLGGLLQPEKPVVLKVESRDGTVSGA
Method in brief: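 Luminescent readout of luciferin produced by CYP3A4 (20 nM) dealkylation of Luciferin-PPXE, 25 uM (its KM). NADPH-driven reaction ran 60 min at RT after 10 min compound preincubation; data scaled to 57 uM ketoconazole as 100% inhibition.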

[2] = MultiTox-Fluor Cytotoxicity Assay - LYMP1-001 - Live Cells (AID 947);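 also: 0% = DMSO only and full inhibition = tetraoctylammonium bromide control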
[3] = MultiTox-Fluor Cytotoxicity Assay - LYMP1-002 - Dead Cells (AID 960);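 also: 0% = DMSO and 100% = tetraoctylammonium bromide; nearly all actives have a fitted effect of over 60% in size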
Method in brief: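 Dead-cell fluorescence (Ex/Em 485/520) after 16 h compound exposure at 37 C of LYMP1-002 lymphoblastoid cells in complete medium; AC50 by Hill equation, with data scaled between DMSO and 15 uM tetraoctylammonium bromide.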

[4] = Cell Viability - LYMP2-009 (AID 968);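 also: series mostly up to about 92 µM; 0% = DMSO alone and the full-kill end = tetraoctylammonium bromide at 92 µM; nearly all actives have a fitted effect of over 55% in size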
[5] = Cell Viability - LYMP2-015 (AID 971);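 also: 0% = DMSO only and full effect = 92 µM tetraoctylammonium bromide; nearly all actives have a fitted effect of over 55% in size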
Method in brief: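 Cytotoxicity readout: decrease in intracellular ATP (CellTiter-Glo luminescence) in 2500 LYMP2-015 lymphoblastoid cells/well after 24 h compound exposure at 37 C. Concentration-response data fitted with the standard Hill equation to give AC50.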

[6] = target: Estrogen receptor (Homo sapiens) (UniProt P03372); experiment: qHTS assay for small molecule antagonists of estrogen receptor alpha signaling (AID 588513; active = well fitted curve in the direction sought with a large enough effect in the signal ratio, with a control signal flat, not every such curve was filed as active; the % refers to the signal ratio; also: % is scaled to controls: 0 for no effect and ±100 for the full control effect)
Estrogen receptor (Homo sapiens), sequence (P03372 whole entry, looked up): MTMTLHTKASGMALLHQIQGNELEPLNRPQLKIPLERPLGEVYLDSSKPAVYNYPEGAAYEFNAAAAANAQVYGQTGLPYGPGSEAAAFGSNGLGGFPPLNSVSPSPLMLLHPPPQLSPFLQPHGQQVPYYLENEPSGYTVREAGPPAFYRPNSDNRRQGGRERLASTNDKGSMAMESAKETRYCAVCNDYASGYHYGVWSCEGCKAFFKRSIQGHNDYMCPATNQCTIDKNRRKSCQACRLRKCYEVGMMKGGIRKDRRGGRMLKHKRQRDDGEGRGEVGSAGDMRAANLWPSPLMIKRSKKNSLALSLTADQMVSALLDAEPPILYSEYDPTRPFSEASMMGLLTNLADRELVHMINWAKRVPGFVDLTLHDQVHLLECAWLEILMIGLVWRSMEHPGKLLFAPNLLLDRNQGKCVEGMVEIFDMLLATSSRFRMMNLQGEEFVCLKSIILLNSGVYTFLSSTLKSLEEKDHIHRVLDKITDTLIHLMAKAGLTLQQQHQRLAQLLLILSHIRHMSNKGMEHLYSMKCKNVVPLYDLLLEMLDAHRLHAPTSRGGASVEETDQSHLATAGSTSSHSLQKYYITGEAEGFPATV
Method in brief: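 Antagonist mode: inhibition of 0.5 nM 17-beta-estradiol-driven beta-lactamase reporter in HEK 293 ER-alpha-UAS-bla cells, 18 h at 37C, CCF4 readout after 2 h at RT. Normalised to estradiol and DMSO; titration fitted to Hill.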

[7] = target: Peroxisome proliferator-activated receptor gamma (Homo sapiens) (UniProt P37231); experiment: qHTS assay for small molecule agonists of peroxisome proliferator-activated receptor gamma signaling (AID 588536; active = well fitted curve in the direction sought with a large enough effect in the signal ratio, with a control signal flat, not every such curve was filed as active; the % refers to the signal ratio;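 also: 0% = DMSO basal wells and 100% = rosiglitazone at 2 µM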)
Peroxisome proliferator-activated receptor gamma (Homo sapiens), sequence (P37231 whole entry, looked up): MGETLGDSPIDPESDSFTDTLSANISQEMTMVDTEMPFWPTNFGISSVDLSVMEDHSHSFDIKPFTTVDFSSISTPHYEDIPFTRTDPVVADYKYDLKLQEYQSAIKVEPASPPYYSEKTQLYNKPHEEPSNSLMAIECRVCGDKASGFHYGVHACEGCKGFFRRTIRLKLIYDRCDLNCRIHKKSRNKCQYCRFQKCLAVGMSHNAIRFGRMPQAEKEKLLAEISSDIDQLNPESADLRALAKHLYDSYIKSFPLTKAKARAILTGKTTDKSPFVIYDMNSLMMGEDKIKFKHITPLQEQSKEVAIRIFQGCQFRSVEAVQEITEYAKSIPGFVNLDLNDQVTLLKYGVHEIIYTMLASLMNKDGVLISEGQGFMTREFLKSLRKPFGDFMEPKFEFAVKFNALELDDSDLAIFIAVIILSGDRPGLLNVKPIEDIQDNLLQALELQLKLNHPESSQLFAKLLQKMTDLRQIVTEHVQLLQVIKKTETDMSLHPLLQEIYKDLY
Method in brief: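 Beta-lactamase reporter read-out: CCF4 fluorescence (ex 405, em 460/530 nm) after 2 h at RT. HEK293 GeneBLAzer cells were treated for 16 h at 37 C. Hill fits gave EC50 and efficacy versus 2 uM rosiglitazone (100%) and DMSO (0%).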

[8] = target: Vitamin D3 receptor (Homo sapiens) (UniProt P11473); experiment: qHTS assay for small molecule agonists of vitamin D receptor signaling (AID 588543; calls by dose curve;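 also: 0% = DMSO basal and 100% = reference agonist control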)
Vitamin D3 receptor (Homo sapiens), sequence (P11473 whole entry, looked up): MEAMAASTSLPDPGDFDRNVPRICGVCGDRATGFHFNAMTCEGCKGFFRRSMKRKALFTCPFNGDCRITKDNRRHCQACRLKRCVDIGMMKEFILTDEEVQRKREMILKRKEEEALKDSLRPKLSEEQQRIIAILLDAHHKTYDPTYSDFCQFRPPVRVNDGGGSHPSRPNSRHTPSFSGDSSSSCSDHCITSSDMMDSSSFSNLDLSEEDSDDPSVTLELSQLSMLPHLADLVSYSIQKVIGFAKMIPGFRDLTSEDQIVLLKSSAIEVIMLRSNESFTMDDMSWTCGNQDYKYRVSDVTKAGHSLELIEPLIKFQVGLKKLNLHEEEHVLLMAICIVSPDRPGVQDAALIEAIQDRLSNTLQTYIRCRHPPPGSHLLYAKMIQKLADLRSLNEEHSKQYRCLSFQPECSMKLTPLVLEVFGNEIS
Method in brief: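 Agonist-mode beta-lactamase reporter: HEK293T VDR-UAS-bla cells in charcoal-stripped 2% FBS, compound series 16 h 37 C, CCF4 2 h RT. EC50 from Hill fit, scaled against DMSO and 50 nM calcitriol control.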

[9] = qHTS assay for small molecule agonists of retinoid X receptor alpha signaling (AID 588544; calls by dose curve;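 as to activation: 0% = DMSO basal wells and 100% = reference agonist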); details: HEK293T RXRa-UAS-bla, beta-lactamase reporter, 18 h; 530 nm emission
[10] = target: Retinoic acid receptor RXR-alpha (Homo sapiens) (UniProt P19793); experiment: as above
Retinoic acid receptor RXR-alpha (Homo sapiens), sequence (P19793 whole entry, looked up): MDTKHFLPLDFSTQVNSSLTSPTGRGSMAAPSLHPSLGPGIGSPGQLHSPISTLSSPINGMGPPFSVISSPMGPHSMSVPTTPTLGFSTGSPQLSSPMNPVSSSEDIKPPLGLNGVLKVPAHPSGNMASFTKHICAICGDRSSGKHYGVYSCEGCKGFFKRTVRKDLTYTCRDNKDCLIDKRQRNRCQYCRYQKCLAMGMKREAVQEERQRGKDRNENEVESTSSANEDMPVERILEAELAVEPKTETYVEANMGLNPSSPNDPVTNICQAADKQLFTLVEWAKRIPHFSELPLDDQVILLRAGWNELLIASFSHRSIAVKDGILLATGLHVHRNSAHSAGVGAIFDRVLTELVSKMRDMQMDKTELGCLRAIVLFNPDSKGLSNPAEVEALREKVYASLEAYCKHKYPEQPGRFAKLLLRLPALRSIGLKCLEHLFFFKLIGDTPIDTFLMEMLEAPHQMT

[11] = target: Thyroid hormone receptor beta (Homo sapiens) (UniProt P10828); experiment: qHTS assay for small molecule antagonists of thyroid hormone receptor beta signaling (AID 588547; active = well fitted inhibition curve with a large enough effect in the signal ratio, with a control signal flat, not every such curve was filed as active; the % refers to the signal ratio;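 also: cells stimulated with 0.4 nM T3 agonist during compound exposure; series mostly up to about 77 µM; % is scaled to controls: 0 for no effect and ±100 for the full control effect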); details: TR-UAS-bla HEK293, beta-lactamase ratio, antagonist mode, 18 h
Thyroid hormone receptor beta (Homo sapiens), sequence (P10828 whole entry, looked up): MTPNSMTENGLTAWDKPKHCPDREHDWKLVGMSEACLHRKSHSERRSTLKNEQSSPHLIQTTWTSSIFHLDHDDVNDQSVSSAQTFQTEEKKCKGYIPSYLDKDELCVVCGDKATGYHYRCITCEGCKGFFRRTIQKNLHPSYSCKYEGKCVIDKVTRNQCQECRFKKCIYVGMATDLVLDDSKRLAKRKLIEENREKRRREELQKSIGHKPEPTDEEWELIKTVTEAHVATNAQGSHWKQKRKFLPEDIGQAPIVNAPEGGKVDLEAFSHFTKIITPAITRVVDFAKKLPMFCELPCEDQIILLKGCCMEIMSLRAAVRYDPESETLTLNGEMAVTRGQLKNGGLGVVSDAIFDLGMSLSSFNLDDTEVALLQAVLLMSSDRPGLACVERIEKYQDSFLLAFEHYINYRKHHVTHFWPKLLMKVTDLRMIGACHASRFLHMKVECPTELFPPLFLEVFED
Method in brief: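 TR-UAS-bla GripTite HEK293 cells in 2% charcoal/dextran FBS medium were preincubated 4 h at 37 C, given compound (0.59 nM to 92 uM) plus 0.4 nM T3 (final) for 18 h, then CCF4 for 2 h at RT; Hill fit gave IC50.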

[12] = qHTS assay for small molecule activators of the p53 signaling pathway (AID 651743; active = well fitted activation curve with a large enough effect in the signal ratio, not every such curve was filed as active; the % refers to the signal ratio; also: series mostly up to about 92 µM; % of control where 0% means no effect); details: HCT-116 p53RE-bla, beta-lactamase FRET ratio, 16 h; activation: stronger effect = higher value
Method in brief: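 Agonist-mode quantitative HTS in HCT-116 cells carrying a p53-response-element beta-lactamase reporter; 16 h compound treatment at 37 C, then FRET substrate loading for 2 h at room temperature and fluorescence read.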

[13] = qHTS assay for small molecule disruptors of the mitochondrial membrane potential - 1 hr assay (AID 651754; calls by dose curve; also: % is scaled to controls: 0 for no effect and ±100 for the full control effect; nearly all actives have a fitted effect of over 35% in size)
Method in brief: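 Mitochondrial potential in living HepG2 cells after 1 hr compound treatment at 37C was read with Mito-MPS dye added for a further 30 min. Red aggregate and green monomer fluorescence were measured; loss of potential leaves dye as cytoplasmic monomers.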

[14] = qHTS assay for small molecule disruptors of the mitochondrial membrane potential - 5 hr assay (AID 651755; calls by dose curve; also: % is scaled to controls: 0 for no effect and ±100 for the full control effect; nearly all actives have a fitted effect of over 40% in size)
Method in brief: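 Seed HepG2 overnight, add compound, incubate 5 hr at 37C and 5% CO2, stain 30 min with Mito-MPS, then measure monomer (490/535 nm) and aggregate (540/590 nm) fluorescence.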

[15] = target: Tumor necrosis factor (Homo sapiens) (UniProt P01375); experiment: qHTS assay to identify small molecules that stimulate Tumor Necrosis Factor-alpha (TNF-alpha) secretion (AID 651757; active = well fitted curve in the direction sought with a large enough effect in the signal ratio; the % refers to the signal ratio; also: 0% is about no effect)
Tumor necrosis factor (Homo sapiens), sequence (P01375 whole entry, looked up): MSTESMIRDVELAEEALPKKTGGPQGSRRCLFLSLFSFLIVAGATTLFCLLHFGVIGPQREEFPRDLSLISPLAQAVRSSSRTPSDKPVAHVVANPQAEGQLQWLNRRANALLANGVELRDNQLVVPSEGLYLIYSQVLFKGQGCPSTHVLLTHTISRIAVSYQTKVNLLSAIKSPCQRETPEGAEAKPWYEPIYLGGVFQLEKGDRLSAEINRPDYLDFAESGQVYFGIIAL
Method in brief: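 Secreted TNF-alpha quantified by TR-FRET sandwich of two labeled anti-TNF-alpha antibodies, incubated 3 hr at room temperature. Preceded by 17 hr, 37 C compound treatment of THP-1 cells at 3000 cells/well.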

[16] = qHTS assay for environmental chemicals that activate the Aryl hydrocarbon Receptor (AhR) signaling pathway (AID 651777); details: 1A2-DRE human hepatoma cells, luciferase, 24 h; activation: stronger effect = higher value; also: % of control where 0% means no effect; nearly all actives have a fitted effect of over 15% in size
Method in brief: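 1A2-DRE human hepatoma reporter line; 1,200 cells/well; cmpd or DMSO 24 h, 37 C/5% CO2; One-Glo 30 min RT; luciferase lum.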

[17] = qHTS assay for small molecule agonists of the antioxidant response element (ARE) signaling pathway measured by Nrf2-dependant transcriptional activity (AID 720636; active = well fitted curve in the direction sought with a large enough effect in the repeat runs; an effect the other way counts as inactive or inconclusive;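 also: HepG2 cells with an ARE-driven luciferase reporter; % of control where 0% means no effect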)
Method in brief: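 Cells: ARE-luc HepG2 with Nrf2-responsive luciferase. Medium contained 1% dialyzed FBS. Compound exposure lasted 16 hr at 37 C and 5% CO2, followed by ONE-Glo luciferase detection.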

[18] = qHTS assay for small molecule antagonists of the retinoid-related orphan receptor gamma (ROR-gamma) signaling pathway - cell viability counter screen (AID 720652; active = well fitted curve in the direction sought with a large enough effect in the repeat runs; an effect the other way counts as inactive or inconclusive;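 also: CHO reporter cells with doxycycline-induced ROR-gamma expression; series mostly up to about 92 µM; compound exposure lasted 16 hr before ATP read; % is scaled to controls: 0 for no effect and ±100 for the full control effect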)
Method in brief: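 Cytotoxicity counter screen: intracellular ATP (CellTiter-Glo luminescence) measured in the doxycycline-induced CHO RORE-luciferase reporter line after 16 hr compound exposure at 37 C, 5% CO2.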

[19] = target: Nuclear receptor subfamily 1 group I member 2 (Rattus norvegicus) (UniProt Q9R1A7); experiment: qHTS assay for small molecule activators of the rat pregnane X receptor (rPXR) signaling pathway (AID 651751; call rule not given here; also: 0% is about no effect); details: rPXR reporter cells, luciferase (One-Glo), 24 h
Nuclear receptor subfamily 1 group I member 2 (Rattus norvegicus), sequence (Q9R1A7 whole entry, looked up): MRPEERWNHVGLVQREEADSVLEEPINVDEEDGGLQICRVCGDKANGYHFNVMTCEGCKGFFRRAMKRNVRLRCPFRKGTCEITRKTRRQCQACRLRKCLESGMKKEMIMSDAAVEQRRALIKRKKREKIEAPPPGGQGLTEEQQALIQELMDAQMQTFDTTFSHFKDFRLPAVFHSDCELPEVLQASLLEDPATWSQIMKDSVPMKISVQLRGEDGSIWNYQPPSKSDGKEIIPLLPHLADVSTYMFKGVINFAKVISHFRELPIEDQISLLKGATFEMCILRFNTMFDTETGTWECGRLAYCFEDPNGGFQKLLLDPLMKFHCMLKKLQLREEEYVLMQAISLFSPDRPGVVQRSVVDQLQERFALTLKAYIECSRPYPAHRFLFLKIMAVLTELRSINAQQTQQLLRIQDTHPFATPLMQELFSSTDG

[20] = qHTS assay for small molecule activators of the human pregnane X receptor (PXR) signaling pathway (AID 720659; call rule not given here; also: 0% is about no effect)

COC(=O)CCCCC(=O)OC
inactive: Potency [1] | Potency [2] | Potency [3] | Potency [4] | Potency [5] | Potency [6] | outcome [7] | outcome [8] | outcome [10] | activity change % (negative = inhibition) [11] 22.1% and -0.698% and -15.8% | activation [12] -0.0209% and -1.5% | Potency [13] | Potency [14] | outcome [15] | activation [16] 3.11% and -1.77% and 1.4% | Potency [17] | Potency [18] | max response [19] 5.4% and -0.278% and 0.834% | outcome [20]
-8.22% and -17.2% and -16.7%: max response [9]

O=C(/C=C/c1ccc(O)c(O)c1)O[C@@H](C(=O)O)[C@@H](OC(=O)/C=C/c1ccc(O)c(O)c1)C(=O)O
-0.499%: max response [9]
inactive: Potency [1] | Potency [2] | Potency [3] | Potency [4] | Potency [5] | outcome [7] | outcome [8] | outcome [10] | activity change % (negative = inhibition) [11] -11.2% | activation [12] 0.853% | Potency [13] | Potency [14] | Potency [17] | Potency [18] | max response [19] -5.44% | outcome [20]

OCCNCCO
inactive: Potency [1] | Potency [2] | Potency [3] | Potency [4] | Potency [5] | Potency [6] | outcome [8] | outcome [10] | Potency [13] | Potency [14] | outcome [15] | activation [16] 1.33% and -0.956% | Potency [17] | Potency [18] | outcome [20]
-28.3% and -18.3%: max response [9]

CC(C)=CCCC(C)CCO (configuration not stated)
inactive: Potency [1] | Potency [2] | Potency [3] | Potency [4] | Potency [5] | Potency [6] | outcome [7] | outcome [10] | activity change % (negative = inhibition) [11] -8.9% and -1.71% | activation [12] 0.545% and -1.78% | Potency [13] | Potency [14] | outcome [15] | activation [16] -0.0827% and -0.667% | Potency [17] | Potency [18] | max response [19] -5.01% and 0.846% | outcome [20]
-10.2% and -2.4%: max response [9]
